# p53 reactivation – qHTS assay for re-activators of p53 using a Luc reporter; H1299 p53-A138V BP100-luciferase reporter, luminescence, 24 h; Potency, µM (highest dose often 92.2 µM), for the others: top-dose activity change, positive = activation, hits mostly activators; hit rate 0.063% among 320,000; AID 504706, 2011; active = well fitted activation curve with a large enough effect; inconclusive = small, poorly fitted or top-dose-only effect; inactive = no such curve, though single readings can be large or run the other way; note: potency is the fitted concentration of half-maximal effect; % of control where 0% means no effect; nearly all actives have a fitted effect of over 45% in size
#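 p53-null H1299 cells stably carrying temperature-sensitive p53-A138V and a BP100-luciferase reporter were pinned with compounds (4-point, 1:5 series) and held 24 hrs at 37 deg C. Luminescence was read 10 min after detection reagent.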
# KCNH2 WT inh – qHTS for Inhibitors of KCHN2 3.1: Wildtype qHTS | U2OS, BacMam KCNH2, thallium flux FluxOr; stronger effect = lower value | activity change, % at 1.84 µM | hit rate 0.37% among 340,000 | AID 720551, 2013;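 active = maximum activity change below -70%; inconclusive = maximum activity change between -70% and -50%; inactive = maximum activity change above -50%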; note: % is set by controls: 0 for no effect and ±100 for the full control effect
#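 U2OS cells transduced with wild-type KCNH2 virus are loaded with FluxOr dye for 45 min, and thallium flux is measured in kinetic reads before and after stimulation buffer. Rate constants are normalized to DMSO controls.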
# ClpP mod – qHTS Assay for Activators of ClpP; ATP-dependent Clp protease proteolytic subunit (Bacillus subtilis (strain 168)), P80244; purified B. subtilis ClpP, FRET peptide cleavage, 20 min; Potency, µM (highest dose often 57.5 µM), for the others: at the top dose activity change, negative = active; hit rate 1.9% among 340,000; AID 651965, 2013; active = well fitted falling curve with a large enough effect; inconclusive = small, poorly fitted or top-dose-only effect; inactive = no such curve, though single readings can be large or run the other way; note: potency is the fitted concentration of half-maximal effect; the source files actives as falling curves though it sought activators and does not explain the sign; nearly all actives have a fitted effect of over 65% in size
#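 Purified B. subtilis ClpP, 10 microg/mL final in Tris/HCl pH8 with KCl, BSA, glycerol and Tween-20, cleaved an Abz/nitrotyrosine-quenched decapeptide. Fluorescence (ex 320, em 430) was read at 0 and 20 min at room temperature. Delta was normalized to 5.8 microM ADEP and DMSO/no-enzyme controls.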
# TRPV1 agonist – HTS Assay for Compounds that Act as Agonists of the Vanilloid Receptor 1 | activation, % at 8.33 µM | Transient receptor potential cation channel subfamily V member 1 (Homo sapiens), Q8NER1 | TRPV1-expressing cells, Fluo-8 calcium influx, agonist mode | hit rate 0.19% among 320,000 | AID 540275, 2011; in the data active = activation above about 80%; inconclusive = between about 30% and that limit; note: 0% is about no effect
# Target sequence (Q8NER1 whole entry, looked up): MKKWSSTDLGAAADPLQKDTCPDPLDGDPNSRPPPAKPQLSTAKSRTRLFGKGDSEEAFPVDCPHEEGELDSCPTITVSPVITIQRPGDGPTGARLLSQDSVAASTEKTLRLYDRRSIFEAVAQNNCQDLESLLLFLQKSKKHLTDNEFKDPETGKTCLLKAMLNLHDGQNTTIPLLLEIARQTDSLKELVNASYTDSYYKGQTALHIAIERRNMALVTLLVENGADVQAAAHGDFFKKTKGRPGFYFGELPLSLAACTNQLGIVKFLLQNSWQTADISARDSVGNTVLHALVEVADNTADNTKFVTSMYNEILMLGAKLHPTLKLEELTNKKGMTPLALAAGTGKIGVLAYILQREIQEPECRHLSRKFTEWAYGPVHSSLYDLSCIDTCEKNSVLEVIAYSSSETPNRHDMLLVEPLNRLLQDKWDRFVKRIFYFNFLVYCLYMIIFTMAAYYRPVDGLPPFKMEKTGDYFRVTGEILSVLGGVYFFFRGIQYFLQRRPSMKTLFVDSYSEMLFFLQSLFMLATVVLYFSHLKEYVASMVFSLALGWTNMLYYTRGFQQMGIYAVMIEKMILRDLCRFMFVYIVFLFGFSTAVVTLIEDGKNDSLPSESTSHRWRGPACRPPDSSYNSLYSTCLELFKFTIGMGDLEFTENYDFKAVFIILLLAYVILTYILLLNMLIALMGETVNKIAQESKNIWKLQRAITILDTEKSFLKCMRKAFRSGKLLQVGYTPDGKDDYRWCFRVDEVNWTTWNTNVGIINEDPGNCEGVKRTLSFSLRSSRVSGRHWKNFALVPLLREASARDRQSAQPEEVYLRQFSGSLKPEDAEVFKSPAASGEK
#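 Fluo-8 calcium influx in TRPV1-expressing cells, kinetic read (ex 480/em 520 nm). Compound added and read 3 min for agonist activity, followed by capsaicin at EC20 final and 2 min further read for enhancement.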
# TRPV1 potentiator – HTS Assay for Compounds that Act as Potentiators of the Vanilloid Receptor 1. Transient receptor potential cation channel subfamily V member 1 (Homo sapiens), Q8NER1. TRPV1-expressing cells, Fluo-8 calcium influx, capsaicin EC20 potentiation. potentiation, % at 8.33 µM. hit rate 0.02% among 320,000; in the data active = potentiation above about 80%; inconclusive = between about 30% and that limit; note: 0% is about no effect
#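 TRPV1-expressing cells were cultured overnight at 35.5C and loaded with Fluo-8 calcium dye for 40 to 90 min at room temperature. After a 10 s baseline, compound was added and calcium influx was read kinetically for 3 min (ex 480/em 520 nm).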
# KCNH2 3.1 inh – qHTS for Inhibitors of KCHN2 3.1: Mutant qHTS | activity change, % (tested at about 1.8 µM) | U2OS KCNH2 3.1, thallium flux FluxOr; stronger effect = lower value | Potassium voltage-gated channel subfamily H member 2, brain isoform KCNH2 3.1 (human) | AID 720553, 2013 | hit rate 0.95% among 340,000;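 active = maximum activity change below -70%; inconclusive = maximum activity change from -70% to -50%; inactive = maximum activity change above -50%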;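 note: thallium influx rate constant from kinetic fluorescence after stimulation buffer; % is set by controls: 0 for no effect and ±100 for the full control effect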
#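 Channel expression came from 3.1 mutant virus (1.77 x 10^8 /mL) applied to suspended U2OS cells for 4 h. Flux was tracked with FluxOr dye plus Red40 quencher, and kinetic rate constants normalized to controls.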
# Starred values were filed as active, the others as inactive; ? = inconclusive; · = not tested or not shown. Only some compounds are listed: those with a hit (about 2.6% of all), similar ones and a draw of the others.
SMILES,p53 reactivation,KCNH2 WT inh,ClpP mod,TRPV1 agonist,TRPV1 potentiator,KCNH2 3.1 inh
CCn1c(COc2ccccc2)nnc1SCC(=O)NC1CCCCC1,-17%,-176*,-12%,-8,19,-5
CCc1ccc(NC(=O)c2cc(C(C)C)on2)cc1,14%,1,2%,82*,-17,-24
OCC[C@@H]1C[C@H](O)[C@@H](O)[C@@]2(OCc3ccccc32)O1,·,-16,0%,4,24,-136*
CN1CCN(c2ccc(NC(=O)c3ccc(-c4ccc(Br)cc4)o3)cc2)CC1,-8%,33,·,13,-2,-71*
COc1ccc(CCNC(=O)CCCNC(=O)Cn2cnc3sc(C)c(C)c3c2=O)cc1OC,0%,3,0%,-1,-2,-5
COc1cccc(C(=O)Nc2cccc(C(=O)OCc3cc(=O)n4c(C)csc4n3)c2)c1,·,·,2%,·,·,·
CC1CCCCN1C(=O)c1ccc(C(=O)Nc2ccc(F)cc2)cc1 (configuration not stated),-2%,5,3%,3,-9,-7
COc1cc2c(cc1NC(=S)Nc1cccc(C)c1)oc1ccccc12,12%,3,11µM*,3,5,8
CC(=O)NNC(=O)c1csc(-c2csc(C)n2)n1,-3%,0,32µM*,·,·,-4
O=C(Nc1ccc(N2CCOCC2)cc1)c1ccc(Cl)nc1,12%,2,-2%,1,-1,-3
O=C(CN1CCC2(CC1)OCCO2)c1ccc2cc[nH]c2c1,1%,6,32µM*,5,-5,1
CCCCCn1c(=O)[nH]c2cc(C(=O)NCc3ccccc3)ccc2c1=O,·,·,-24%,·,·,·
CC1CCN(CCOc2ccc(OCc3ccccc3)cc2)CC1,21%,12,3.2µM*,1,-5,?
Cc1ccc(S(=O)(=O)N(CCc2ccccc2)CC(=O)Nc2cc(C)ccc2C)cc1,·,·,0%,·,·,·
Cn1nc(C(C)(C)C)cc1C(=O)N1CCCCC1c1cc(C(=O)Nc2ccc3c(c2)OCO3)no1 (configuration not stated),·,·,-1%,·,·,·
COc1ccc(C(=O)NC(=S)NNC(=O)c2ccccc2O)cc1,15%,-2,-1%,4,11,-83*
COc1cc(/C=C/C(=O)Nc2nnc(CC(C)(C)C)s2)cc(OC)c1OC,2%,-12,1%,-4,2,-14
CC(C)COc1ccc(C(=O)OC2CC(C)(C)OCC2CN(C)C)cc1 (configuration not stated),1%,-12,20µM*,4,11,3
O=C1NC(c2cccc(OCc3ccccc3)c2)Nc2ccccc21 (configuration not stated),·,7,32µM*,·,·,-8
CC(=O)Nc1ccc(S(=O)(=O)N2CCC(c3nnc(-c4ccc(C)cc4)o3)CC2)cc1,5%,9,-1%,-3,6,-137*
O=C(CNC(=O)c1ccccc1)NCC(=O)OCC(=O)c1cccc2ccccc12,·,·,0%,·,·,·
Cc1ccc(NC(=O)CSc2ccc(C(N)=O)cc2[N+](=O)[O-])cc1C,20%,0,·,-3,6,-78*
O=C(CN1CCCCCC1)Nc1ccc([N+](=O)[O-])cc1Cl,0%,1,10µM*,19,-18,-9
COc1ccc(CN2CCc3c([nH]c4ccccc34)C2)cc1Br,8%,16,-5%,0,2,-11
COc1ccc(OC)c(CN2C(=O)c3ccccc3C2c2nnnn2C(C)C)c1 (configuration not stated),·,·,0%,·,·,·
SMILES,p53 reactivation,KCNH2 WT inh,ClpP mod,TRPV1 agonist,TRPV1 potentiator,KCNH2 3.1 inh
Cc1c(NS(=O)(=O)c2ccc(Br)cc2)c(=O)n(-c2ccccc2)n1C,·,1,3%,3,?,-33
CS(=O)(=O)Nc1ccccc1C(=O)Nc1cc(Cl)cc(Cl)c1,0%,-20,14µM*,4,14,-27
Cc1ccccc1CN1CCc2c(OCC(=O)N3CCCc4ccccc43)cccc2C1=O,-1%,-123*,-3%,-1,1,-15
CSc1ccc(S(=O)(=O)N2CCC(C(=O)NCCCn3ccnc3)CC2)cc1,12%,-3,2%,1,0,-9
O=C(c1ccccc1)c1ccc(OCC(O)CN2CCCCC2)cc1 (configuration not stated),1%,21,-1%,-5,4,11
NC(N)=Nc1ccc(/C=C2\C=Cc3ccccc32)cc1,·,·,-2%,·,·,·
CCN(CC)CCCN(C(=O)c1cccc(C)c1)c1nc(-c2ccc(OC)cc2)cs1,1%,-81*,-4%,5,-26,-73*
Cn1cc(-c2coc3c(C(=O)NCc4cccc(Cl)c4)cccc23)cn1,·,·,-17%,·,·,·
CCCC(=O)Nc1ccc(C(=O)NN2C(=O)c3ccccc3C2=O)cc1,-4%,-2,1%,-1,-6,3
Cc1ccnc2ccc(I)cc12,·,·,1%,·,·,·
COc1cc(Cl)c(C)cc1NC(=O)Cn1ncc2c([nH]c3ccccc32)c1=O,·,·,-1%,·,·,·
CCN(CC)C(=O)C1=C(C)N(CCC2=CCCCC2)C(=O)C(CC(=O)NC(c2ccccc2)c2ccccc2)C1 (configuration not stated),·,-88*,1%,·,·,-15
CCn1nnc(NC(=O)c2ccc(Br)o2)n1,9%,-15,·,0,3,-3
O=C(Nc1ccc2c(c1)C(=O)NC2=O)c1cc(Cl)ccc1Cl,5%,4,32µM*,?,-22,5
CSc1ccc(CCNC(=O)Cn2ncn3c(cc4ccccc43)c2=O)cc1,·,·,20µM*,·,·,·
COc1cccc(CN2CCN(C3CCN(c4cccc(C)c4C)CC3)CC2CCO)c1 (configuration not stated),0%,-1,-1%,-2,-3,-72*
CS(=O)(=O)Nc1ccccc1C(=O)Nc1ccccc1Cl,-9%,13,-29%,-1,29,0
COc1cc(NC(=O)CC2C(=O)N(c3cccc(C)c3)C(=O)N2Cc2ccco2)cc(OC)c1 (configuration not stated),·,·,-1%,·,·,·
Cn1c(CCN2CCN(c3ccccn3)CC2)nc2cc(NC(=O)COc3ccc(Cl)cc3)ccc21,-12%,-17,1%,0,28,-74*
